These results are taken from PubChem BioAssay (Tox21).

Assay [1] can be described thus: qHTS assay for identifying genotoxic compounds that show differential cytotoxicity against isogenic chicken DT40 cell lines with known DNA damage response pathways - Rad54/Ku70 mutant cell line (AID 743015). Further: nearly all actives have a fitted effect of over 60% in size. Further: potency means the concentration at half of the fitted maximal effect. In general terms: Quantitative high-throughput screening tests each substance at several concentrations.
Assay [2] in a line: qHTS assay to identify small molecule antagonists of the androgen receptor (AR) signaling pathway - cell viability counter screen (AID 743033; further: nearly all actives have a fitted effect of over 45% in size).
Assay [3] in a line: qHTS assay to identify small molecule antagonists of the androgen receptor (AR) signaling pathway using the MDA cell line - cell viability counter screen (AID 743041; further: nearly all actives have a fitted effect of over 45% in size). The method in brief: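 Cells were plated at 3,000 per well and left 5 h. Compounds in DMSO were then pinned in, followed by R1881. After 16 h at 37C, CellTiter-Fluor fluorescence gave viability.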
Assay [4] in a line: qHTS assay to identify small molecule antagonists of the thyroid receptor (TR) signaling pathway - cell viability counter screen (AID 743064). Further: nearly all actives have a fitted effect of over 50% in size. The method in brief:
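GH3.TRE-Luc cells, 4 h pre-plating; cpd + T3 1 nM final; 37 °C 23.5 h; CellTiter-Fluor 30 min; fluorescence read.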

Assay [5] is described as follows: qHTS assay to identify small molecule antagonists of the thyroid receptor (TR) signaling pathway (AID 743065). Further: nearly all actives have a fitted effect of over 55% in size. Further: potency means the concentration at half of the fitted maximal effect. The method, boiled down:
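Antagonism measured as loss of luciferase signal in GH3 cells stably carrying a TRE-luciferase reporter, co-treated with compound and T3 (1 nM final) for 23.5 h at 37 C. Viability was read in the same well by CellTiter-Fluor.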

For assay [6], the system named is thyroid hormone receptor (rat, GH3 cells). Description: qHTS assay to identify small molecule agonists of the thyroid receptor (TR) signaling pathway (AID 743066; calls by dose curve).
A short description of assay [7]: qHTS assay to identify small molecule antagonists of the estrogen receptor alpha (ER-alpha) signaling pathway - cell viability counter screen (AID 743074; calls by dose curve;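 further: HEK293 cells carrying ER-alpha-UAS-bla reporter stimulated with 17beta-estradiol; nearly all actives have a fitted effect of over 45% in size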).
A short description of assay [8]: qHTS assay to identify small molecule antagonists of the estrogen receptor alpha (ER-alpha) signaling pathway using the BG1 cell line - cell viability counter screen (AID 743081).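 Further: compound given together with 17beta-estradiol as the ER stimulus; series mostly up to about 70 µM; nearly all actives have a fitted effect of over 45% in size.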
Assay [9] in a line: qHTS assay for identifying genotoxic compounds that show differential cytotoxicity against isogenic chicken DT40 cell lines with known DNA damage response pathways - wild type cell line (AID 743012). Further: nearly all actives have a fitted effect of over 60% in size. Further: potency means the concentration at half of the fitted maximal effect. The method in brief: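 Wild type DT40, 300 cells/well, ~0.5 h settle at 37 C/5% CO2; compounds in DMSO added by pintool; 40 h at 37 C/5% CO2; CellTiter-Glo, 30 min RT; luminescence.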

Assay [10] in a line: qHTS assay for identifying genotoxic compounds that show differential cytotoxicity against isogenic chicken DT40 cell lines with known DNA damage response pathways - Rev3 mutant cell line (AID 743014). Further: nearly all actives have a fitted effect of over 55% in size. Further: potency means the concentration at half of the fitted maximal effect.
For another assay, the target named is Aromatase (Homo sapiens) (UniProt P11511). Description: qHTS assay to identify aromatase inhibitors (AID 743083). Further: series mostly up to about 70 µM; nearly all actives have a fitted effect of over 55% in size.
Chain of Aromatase (Homo sapiens) (P11511 whole entry, looked up): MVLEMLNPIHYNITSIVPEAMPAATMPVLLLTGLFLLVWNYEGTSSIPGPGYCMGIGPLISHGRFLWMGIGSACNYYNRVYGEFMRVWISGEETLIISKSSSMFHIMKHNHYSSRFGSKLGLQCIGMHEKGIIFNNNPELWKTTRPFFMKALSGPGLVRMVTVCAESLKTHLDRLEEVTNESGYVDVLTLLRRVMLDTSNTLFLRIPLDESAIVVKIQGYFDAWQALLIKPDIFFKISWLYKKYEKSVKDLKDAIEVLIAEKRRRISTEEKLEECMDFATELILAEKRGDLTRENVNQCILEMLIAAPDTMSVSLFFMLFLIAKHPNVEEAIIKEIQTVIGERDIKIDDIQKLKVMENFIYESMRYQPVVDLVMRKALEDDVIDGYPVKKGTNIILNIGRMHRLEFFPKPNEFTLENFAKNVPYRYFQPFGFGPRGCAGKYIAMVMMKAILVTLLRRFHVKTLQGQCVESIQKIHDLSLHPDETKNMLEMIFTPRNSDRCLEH
Assay [11] has as its target Estrogen receptor (Homo sapiens) (UniProt P03372). Description: qHTS assay to identify small molecule antagonists of the estrogen receptor alpha (ER-alpha) signaling pathway (AID 743069; active means well fitted curve in the direction sought with a large enough effect in the signal ratio in the repeat runs, not every such curve was filed as active; the % refers to the signal ratio). The method, boiled down:
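ER-alpha-UAS-bla GripTite HEK293 line; 2% charcoal-stripped FBS overnight; plated, 4 hr 37C/5% CO2; cpd in DMSO + 17beta-estradiol, 18 hr 37C; LiveBLAzer B/G FRET substrate 2 hr RT; fluorescence intensity.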

Assay [12] shares this target. Description: qHTS assay to identify small molecule agonists of the estrogen receptor alpha (ER-alpha) signaling pathway (AID 743075; calls by dose curve;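 further: HEK293 GripTite cells with ER-alpha and UAS-driven beta-lactamase reporter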).
Assay [13] is described as follows: qHTS assay to identify small molecule antagonists of the estrogen receptor alpha (ER-alpha) signaling pathway using the BG1 cell line (AID 743080; calls by dose curve; further: series mostly up to about 70 µM; nearly all actives have a fitted effect of over 25% in size). The method in brief:
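Antagonist mode: compounds in DMSO were pinned onto BG1-Luc-4E2 cells alongside 17beta-estradiol agonist, incubated 21.5 h, and ERE-driven luciferase measured with ONE-Glo. Cytotoxicity was multiplexed using CellTiter-Fluor fluorescence.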

The target of assay [14] is Estrogen receptor (Homo sapiens) (UniProt P03372). Description: qHTS assay to identify small molecule agonists of the estrogen receptor alpha (ER-alpha) signaling pathway using the BG1 cell line (AID 743079). Further: nearly all actives have a fitted effect of over 20% in size.
Chain of Estrogen receptor (Homo sapiens) (P03372 whole entry, looked up): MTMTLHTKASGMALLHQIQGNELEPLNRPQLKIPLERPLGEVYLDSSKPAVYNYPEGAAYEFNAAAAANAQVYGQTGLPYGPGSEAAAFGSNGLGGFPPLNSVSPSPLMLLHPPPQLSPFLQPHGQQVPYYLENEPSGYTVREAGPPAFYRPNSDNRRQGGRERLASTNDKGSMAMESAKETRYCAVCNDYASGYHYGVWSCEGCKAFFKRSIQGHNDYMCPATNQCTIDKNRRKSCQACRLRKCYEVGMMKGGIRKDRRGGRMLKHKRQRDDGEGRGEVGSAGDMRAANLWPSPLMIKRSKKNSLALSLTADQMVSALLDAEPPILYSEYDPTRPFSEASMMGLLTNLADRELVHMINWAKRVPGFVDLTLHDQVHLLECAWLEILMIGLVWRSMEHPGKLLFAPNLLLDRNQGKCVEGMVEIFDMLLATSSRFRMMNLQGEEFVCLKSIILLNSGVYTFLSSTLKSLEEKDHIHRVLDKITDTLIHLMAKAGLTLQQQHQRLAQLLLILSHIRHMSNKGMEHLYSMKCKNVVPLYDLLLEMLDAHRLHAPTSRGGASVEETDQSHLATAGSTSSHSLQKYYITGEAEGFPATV
In assay [15] the target is Androgen receptor (Homo sapiens) (UniProt P10275). Description: qHTS assay to identify small molecule antagonists of the androgen receptor (AR) signaling pathway (AID 743035; active means well fitted inhibition curve with a large enough effect in the signal ratio in the repeat runs, not every such curve was filed as active; the % refers to the signal ratio). The method, boiled down:
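Fluorescence from a beta-lactamase FRET substrate (LiveBLAzer B/G, 2 h, room temperature) measured inhibition of R1881-stimulated signaling in GeneBLAzer AR-UAS-bla HEK293 cells exposed to compound for 16 h at 37C.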

The target is the same in assay [16]. Description: qHTS assay to identify small molecule agonists of the androgen receptor (AR) signaling pathway (AID 743036; active means well fitted activation curve with a large enough effect in the signal ratio in the repeat runs, with a control signal flat, not every such curve was filed as active; the % refers to the signal ratio). The method, boiled down:
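AR-bla HEK293 cells, 2,000/well; 4 h preincubation 37C/5% CO2; compound (DMSO) 16 h at 37C; LiveBLAzer B/G FRET substrate 2 h RT; fluorescence intensity read-out.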

The target is the same in assay [17]. Description: qHTS assay to identify small molecule agonists of the androgen receptor (AR) signaling pathway using the MDA cell line (AID 743040; further: nearly all actives have a fitted effect of over 20% in size). The method in brief:
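Cells plated, 5 h at 37C/0% CO2; compound or DMSO pinned; 16 h at 37C; ONE-Glo added; luminescence measured after 30 min at room temperature. Reporter line: MDA-kb2 with MMTV-luciferase responsive to AR and GR.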

Assay [18] has the same target. Description: qHTS assay to identify small molecule antagonists of the androgen receptor (AR) signaling pathway using the MDA cell line (AID 743042; further: nearly all actives have a fitted effect of over 55% in size). The method in brief:
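Antagonist mode: compounds plus R1881 agonist added to MDA-kb2 AR-luc cells, incubated 16 h at 37C. Luciferase reporter luminescence quantified, with multiplexed CellTiter-Fluor readout for cell viability.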

Structures are written as SMILES. Inconclusive results are not listed. The source made the active and inactive calls. Unless noted, the call rests on the fitted dose curve; in most records, active means well fitted curve in the direction sought with a large enough effect in the repeat runs; inconclusive means weak or mixed curves; inactive means no such curve, though single readings can be large; an effect the other way counts as inactive or inconclusive.

Chain of Androgen receptor (Homo sapiens) (P10275 whole entry, looked up): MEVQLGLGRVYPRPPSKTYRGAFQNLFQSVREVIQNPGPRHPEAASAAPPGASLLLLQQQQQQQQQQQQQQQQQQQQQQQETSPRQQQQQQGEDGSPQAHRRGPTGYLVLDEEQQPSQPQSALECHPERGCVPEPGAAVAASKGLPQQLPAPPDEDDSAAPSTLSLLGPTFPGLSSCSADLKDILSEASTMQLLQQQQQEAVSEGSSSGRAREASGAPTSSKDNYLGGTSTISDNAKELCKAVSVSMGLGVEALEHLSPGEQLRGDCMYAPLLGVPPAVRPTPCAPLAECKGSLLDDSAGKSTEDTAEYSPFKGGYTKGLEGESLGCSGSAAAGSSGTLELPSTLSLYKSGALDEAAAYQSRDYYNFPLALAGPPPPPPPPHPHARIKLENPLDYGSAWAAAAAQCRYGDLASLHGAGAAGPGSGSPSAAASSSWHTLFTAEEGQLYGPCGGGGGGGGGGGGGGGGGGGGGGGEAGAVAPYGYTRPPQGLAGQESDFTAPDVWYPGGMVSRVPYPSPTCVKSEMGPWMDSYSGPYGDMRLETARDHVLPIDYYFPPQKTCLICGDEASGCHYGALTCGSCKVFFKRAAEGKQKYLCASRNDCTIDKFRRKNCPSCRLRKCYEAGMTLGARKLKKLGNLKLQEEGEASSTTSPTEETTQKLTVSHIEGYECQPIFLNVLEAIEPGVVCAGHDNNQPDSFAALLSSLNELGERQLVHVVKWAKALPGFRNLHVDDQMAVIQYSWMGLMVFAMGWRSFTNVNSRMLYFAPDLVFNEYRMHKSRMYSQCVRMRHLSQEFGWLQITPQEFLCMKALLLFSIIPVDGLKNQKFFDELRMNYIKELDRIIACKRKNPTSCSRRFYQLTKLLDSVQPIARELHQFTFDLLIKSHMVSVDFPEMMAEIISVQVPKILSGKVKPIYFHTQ

For `c1ccc(CNc2ncnc3nc[nH]c23)cc1`, the Potency in assay [1] was 48.6 µM (active). Besides, the outcome in assay [2], in assay [3] and in assay [8] was inactive. Moreover, the Potency entry in assay [4], in [5], in [6] and in assay [7] was “inactive” in each case.

Consider `COc1ccc(OC)c(NC(=O)CC(C)=O)c1`, for which the Potency entry in [1], in [4], in assay [5], in assay [6] and in [7] was “inactive” each time. The result in [2], in assay [3] and in [8] was inactive.

With `C=CCOc1cc(Cl)ccc1C(=O)NCCN(CC)CC`, the Potency in assay [9] was 15 µM (active); in [10] it was 29.8 µM (active); in [5], 13.3 µM (active). The call (in assay [2]; in assay [3]; in [8]; with Aromatase (Homo sapiens)) was inactive. In addition, the Potency entry in [6] and in assay [7] was “inactive” throughout.

Regarding `CCOC(=O)CCCCCCCCC(=O)OCC`, in [10], the Potency is 61.1 µM (active). Moreover, the molecule was classed as inactive (in [2]; in assay [3]; in [13]; in assay [8]; with Aromatase (Homo sapiens)). Besides, the Potency entry in assay [4], in assay [5], in assay [6], in assay [11], in assay [7] and in assay [12] was “inactive” throughout.

With `Cc1cc(O)c2c(c1)C(=O)c1cccc(O)c1C2=O`, the Potency result in assay [9], in assay [4], in [5], in assay [6], in assay [11] and in assay [7] was “inactive” throughout. For the same molecule, the Potency result in [12] and in [14] was “inactive” throughout. In addition, in [1], the Potency is 26.7 µM (active). The call (in assay [2]; in assay [3]; in [13]; with Aromatase (Homo sapiens)) was inactive.

Take `CC(C)COC(=O)COc1ccc(Cl)cc1Cl`: the result in [2], in assay [16], in [17], in assay [3], in assay [18] and in [8] was inactive. In the assay with Aromatase (Homo sapiens), the call was inactive. The Potency entry in [15], in assay [4], in [5], in [6] and in assay [7] was “inactive” in each case.

As for `CC(C)(C)c1ccc(C=O)cc1`, the Potency result in [9], in assay [1], in assay [5], in assay [6], in assay [11] and in [7] was “inactive” each time. Further, the Potency result in assay [12] and in assay [14] was “inactive” throughout. Moreover, the result (in assay [2]; in assay [3]; in assay [13]; in assay [8]; in the assay with Aromatase (Homo sapiens)) was inactive.

As for `CC(C)CCCCCCOC(=O)C1CCCCC1C(=O)OCCCCCCC(C)C` (stereo unspecified), the Potency result in assay [1], in assay [4], in assay [5], in assay [6], in assay [7] and in assay [12] was “inactive” each time. Moreover, the Potency entry in [14] was “inactive”. In addition, the molecule was called inactive (in assay [2]; in assay [3]; in assay [13]; in assay [8]; in the assay with Aromatase (Homo sapiens)).

On to `CC(C)COC(=O)/C=C/c1ccccc1`, for which the Potency result in [9], in assay [10], in [4], in [5], in assay [6] and in assay [11] was “inactive” in each case. Moreover, the Potency entry in assay [7], in [12] and in [14] was “inactive” each time. The molecule was called inactive in assay [2], in [3], in [13] and in assay [8].

On to `CCC(C)(C)C1CCC(=O)CC1`, for which the Potency entry in [9], in assay [1], in [15], in assay [4], in assay [5] and in [6] was “inactive” in each case. Also, the Potency entry in assay [11], in [7] and in [12] was “inactive” in each case. For the same molecule, the result in [16], in assay [17], in [3], in [18], in assay [13] and in assay [8] was inactive. In addition, the call in the assay with Aromatase (Homo sapiens) was inactive.

Turning to `COC(=O)CCC(=O)O`, the Potency entry in assay [10], in assay [1], in assay [6], in assay [11], in assay [7] and in assay [12] was “inactive” in each case. Besides, the Potency result in [14] was “inactive”. Moreover, the outcome (in assay [3]; in assay [13]; in assay [8]; with Aromatase (Homo sapiens)) was inactive.

As for `CCCCCC1CCCC(=O)O1` (stereo unspecified), the Potency result in assay [10], in assay [1], in assay [5], in [6] and in assay [7] was “inactive” each time. Further, the outcome (in [2]; in assay [3]; in assay [8]; with Aromatase (Homo sapiens)) was inactive.

`CCCCC(CC)COC(=O)c1ccccc1` (stereo unspecified): the Potency result in assay [10], in assay [1], in [4], in [5], in assay [6] and in assay [11] was “inactive” each time. Besides, the Potency result in assay [7], in [12] and in [14] was “inactive” throughout. Also, the molecule was called inactive (in assay [2]; in assay [3]; in assay [13]; in [8]; with Aromatase (Homo sapiens)).

For the molecule `CCCCC[Si](OCC)(OCC)OCC`, the Potency entry in assay [9], in [1], in assay [4] and in assay [7] was “inactive” throughout. The call in [2], in assay [16], in [17], in assay [3], in assay [18] and in assay [8] was inactive. The call with Aromatase (Homo sapiens) was inactive.
